Results as given in PubChem BioAssay (NCI).
This is part of a sample that, as a whole, favours compounds with a hit. Of some 83,000 tested, about 20% had one in any assay.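 Compound tested at a single concentration for 48 hours in 96-well plates; a percent growth value below 10 was scored as active.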 Active and inactive are the calls of the source.

Experiments:
Experiment in all cases: NCI-60 one-dose screen, 48 h (100 = growth as untreated, 0 = no growth, -100 = all killed)
Details in all cases: 10 µM unless noted
[1] = system: SK-MEL-2 melanoma
[2] = system: EKVX NSCLC
[3] = system: SN12C renal
[4] = system: UO-31 renal
[5] = system: TK-10 renal
[6] = system: ACHN renal
[7] = system: CAKI-1 renal
[8] = system: A498 renal
[9] = system: CCRF-CEM leukemia
[10] = system: MOLT-4 leukemia

Measured: growth

Cn1cc(-c2csc(-c3c[nH]c4ccccc34)n2)c2cnccc21
active: [2] 7.91% | [4] -64.4% | [6] -4.48% | [7] -1.8% | [9] -8.15%
inactive: [1] 96.2% | [3] 43.5% | [5] 55.4% | [8] 77.1%

Oc1c(I)cc(I)cc1CNCCN(Cc1ccccn1)Cc1ccccn1
inactive: [3] 16%
active: [1] -52.4% | [2] -10.3% | [4] -89.4% | [5] -91.5% | [6] -84% | [7] -92.2% | [8] -88.2% | [9] -10.1%

CN(C)CC(C)(C)C(=O)/C=C/c1ccccc1
active: [1] -74.2% [25 µM] | [2] -18.5% [25 µM] | [3] -34.1% [25 µM] | [4] -90.3% [25 µM] | [5] -9.48% [25 µM] | [6] -71.4% [25 µM] | [7] -6.22% [25 µM] | [8] -14.7% [25 µM] | [9] 2.8% [25 µM] | [10] -5.22% [25 µM]

Cn1cc(C(=O)c2nc(-c3c[nH]c4ccccc34)no2)c2cc(F)ccc21
inactive: [1] 26.9% | [2] 57.5% | [3] 59.5% | [4] 42.4% | [5] 57.6% | [6] 49.6% | [7] 32.9% | [8] 25.3% | [9] 23.9%

COC(=O)c1c(C)nc(C)c2c1C(=O)C(Br)=C(NCc1ccccc1)C2=O
active: [3] 8.24%
inactive: [1] 27.2% | [2] 17% | [4] 46.1% | [5] 86.6% | [6] 36.9% | [7] 51.8% | [8] 88.6% | [9] 25.5%

CCN1C(=S)N(c2ccccc2)C2C1NN=c1s/c(=C3\C(=O)N(C(C)C)c4ccccc43)c(=O)n12 (stereo not drawn)
inactive: [1] 107% | [2] 101% | [3] 55.1% | [4] 80.5% | [5] 86.6% | [6] 80% | [7] 76.2% | [8] 97.5% | [9] 93.1% | [10] 91.1%

O=C(Nc1nc2ccccc2s1)c1ccc(F)cc1
inactive: [1] 114% | [2] 77.8% | [3] 108% | [4] 89.1% | [5] 125% | [6] 98% | [7] 62.9% | [8] 89.8% | [9] 101%

CCn1cc(C(=O)NNC(=S)Nc2ccc(C)cc2)c(=O)c2ccc(C)nc21
inactive: [1] 104% | [2] 101% | [3] 88.6% | [4] 78.9% | [5] 100% | [6] 95.5% | [7] 95.4% | [8] 76.4% | [9] 90.7% | [10] 102%

CCn1c(SCC(=O)N/N=C(\C)c2ccc(Cl)cc2)nc2c1c(=O)n(C)c(=O)n2C
inactive: [1] 116% | [2] 97.9% | [3] 100% | [4] 80.8% | [5] 125% | [6] 99.5% | [7] 85.3% | [8] 91.3% | [9] 99.6% | [10] 92.2%

COc1ccc(-c2cc(-c3ccc(Cl)cc3)c(C#N)c(=O)n2Cc2ccc(C(=O)Nc3ccccc3N)cc2)cc1
inactive: [1] 79.3% | [2] 82.1% | [3] 79.1% | [4] 40.5% | [5] 140% | [6] 96.5% | [7] 55.8% | [8] 84% | [9] 42.6%

CNC(=O)c1[nH]cc(-c2ccc(OC)cc2)c1-c1cc(OC)c2c(c1OC)OCO2
inactive: [1] 105% | [2] 96.8% | [3] 96.8% | [4] 82.9% | [5] 108% | [6] 97.7% | [7] 83.6% | [8] 109% | [9] 101%

Nc1ncc(-c2ccc3ncnc(Nc4cccc(Cl)c4)c3c2)cn1
inactive: [1] 50.1% | [3] 45.9% | [4] 26.2% | [6] 21.5% | [7] 25.6% | [9] 40.5% | [10] 21.7%
active: [2] 1.79% | [5] -14.8% | [8] -9.82%

Cc1ccc(-c2nc(N3CCCNCC3)c3oc(-c4ccccc4)nc3n2)cc1
active: [1] -67.2% | [3] -85.1% | [4] -99% | [5] -95.9% | [6] -98.8% | [7] -71% | [9] -71% | [10] -73.2%
inactive: [2] 38.2% | [8] 93.4%

COC(=O)c1c2c(c(C)[n+]([O-])c1C)C(=O)C(NCc1cccc(OC)c1)=CC2=O
inactive: [1] 64.3% | [2] 57.2% | [4] 76.8% | [5] 104% | [6] 47.8% | [7] 55.7% | [8] 108% | [9] 16.3%
active: [3] 2.9% | [10] 3.8%

Ic1ccc(OCCCCn2ccnc2)cc1
inactive: [1] 80.7% | [2] 62.1% | [3] 76.6% | [4] 63.8% | [5] 45.3% | [6] 59.4% | [7] 70% | [8] 36.2% | [9] 55.1% | [10] 82.2%

O=C(NCCNc1nccc(Nc2ccc(S(=O)(=O)Nc3ccccn3)cc2)n1)c1cccc([N+](=O)[O-])c1
inactive: [1] 101% | [2] 98.6% | [3] 99.9% | [4] 82.5% | [5] 100% | [6] 102% | [7] 93.6% | [8] 83.6% | [9] 101% | [10] 93.8%

CCOC(=O)c1cc(C)n(-c2ccc(C(=O)O)cc2)c1C
inactive: [1] 32% | [2] 118% | [3] 87.9% | [4] 86.7% | [5] 93.5% | [7] 79.7% | [8] 111% | [9] 92.2% | [10] 92.3%
active: [6] 2.34%

CN1CCN(c2cc(Nc3cc(C4CC4)[nH]n3)nc(Nc3ccc(CC(=O)NCc4cccc(F)c4)cc3)n2)CC1
inactive: [1] 48.9% | [2] 50.3% | [3] 23.5% | [4] 36.8% | [5] 34.5% | [6] 45.9% | [9] 36.8% | [10] 16%
active: [7] 5.36% | [8] -28.7%

CCSc1nc2scc(C)c2c(=O)[nH]1
inactive: [1] 105% | [2] 97.7% | [3] 99.4% | [4] 88.6% | [5] 110% | [6] 101% | [7] 92.3% | [8] 89.7% | [9] 99.2% | [10] 96%

COC(=O)[C@@H](CCCCNC(=O)[C@]12CCC(C)(C)C[C@@H]1C1=CC[C@@H]3[C@@]4(C)C/C(=C/c5ccco5)C(=O)C(C)(C)[C@@H]4CC[C@@]3(C)[C@]1(C)CC2)NC(=O)[C@]12CCC(C)(C)C[C@@H]1C1=CC[C@@H]3[C@@]4(C)C/C(=C/c5ccco5)C(=O)C(C)(C)[C@@H]4CC[C@@]3(C)[C@]1(C)CC2
inactive: [1] 108% | [2] 105% | [3] 98.7% | [4] 79.2% | [5] 102% | [6] 107% | [7] 98.5% | [8] 116% | [9] 99.3% | [10] 97%

COCCNC(=O)Nc1ccc2nc(-c3cccs3)c(-c3cccs3)nc2c1
inactive: [1] 101% | [2] 87.9% | [3] 94.7% | [4] 74.4% | [5] 104% | [6] 89.3% | [7] 89.8% | [8] 33.7% | [9] 96.8% | [10] 85.9%

N#Cc1nc(-c2ccccc2)oc1S(=O)(=O)N1CCN(c2ccccc2)CC1
inactive: [1] 84.4% | [2] 116% | [3] 88% | [4] 84.5% | [5] 104% | [6] 102% | [7] 109% | [8] 95.1% | [10] 12.2%
active: [9] 2.42%

COc1ccc(C/C(C)=C(\c2ccc(Cl)cc2)c2ccc(OCCN3CCCCC3)cc2)cc1
inactive: [1] 97% | [2] 102% | [3] 94.3% | [4] 73.9% | [5] 97% | [6] 92.3% | [7] 86.9% | [8] 120% | [9] 90.1% | [10] 75.4%

CCCc1c(OC(=O)c2ccccc2)nc2[nH]c(=O)sc2c1C
inactive: [1] 107% | [2] 97.9% | [3] 92% | [4] 82.3% | [5] 96.1% | [6] 107% | [7] 95.6% | [8] 108% | [9] 103% | [10] 104%

COc1c(C(=O)Nc2ccc(C)c(Br)c2)ccc2ccccc12
inactive: [1] 102% | [2] 66.3% | [3] 96.8% | [4] 85.5% | [5] 103% | [6] 104% | [7] 71.9% | [8] 91.2% | [9] 91.3% | [10] 73.7%

Cc1ccc(CNc2ccc3nc(CCC4CCCCC4)[nH]c3c2)cc1
inactive: [1] 58.8% | [2] 53.4% | [3] 45.7% | [4] 23.8% | [5] 54.8% | [6] 47.8% | [7] 35.8% | [8] 57.5% | [9] 39.9% | [10] 19.5%

COC(=O)[C@]1(C)CCC[C@]2(C)[C@H]3C[C@H]4C(C(C)C)=C[C@]3(CC[C@H]21)[C@@H]1C(=O)CC[C@H](OCCC#N)[C@@H]14
inactive: [1] 86.6% | [2] 57.1% | [3] 93.5% | [4] 71.1% | [5] 94.8% | [6] 87.5% | [7] 68% | [8] 105% | [9] 81.5% | [10] 48.6%
